According to PubChem BioAssay (EPA / NIEHS):
Where “and” joins values, the source holds several entries; their conditions need not be identical. Equal values may be shown once. Some compounds were tested as several samples or in several runs, with calls that do not always agree. Calls of active or inactive are those of the source. How the source made its calls: active means hit-call score of the fitted dose curve at least 0.9, where 1 is the maximum; inactive means score below 0.9.

Tests used:
[1] = read-out: Human Leukocyte Antigen - DR isotype (HLADR), HLA-DRA (gene 3122); assay: BSK_3C_HLADR: BioMAP Diversity Plus: 3C Assay for Human Leukocyte Antigen - DR isotype (HLADR) Biomarker Activity (AID 2283019); settings: primary human endothelial cells (HUVEC); actives raise or lower the signal
Outline: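 HUVEC, 3C stimulation, 24 h post-dose; HLA-DR by ELISA; bidirectional curve fit vs DMSO baseline; gain or loss of signal scored.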

[2] = read-out: Interleukin-8 (IL8), CXCL8 (gene 3576); assay: BSK_CASM3C_IL8: BioMAP Diversity Plus: CASM3C Assay for Interleukin-8 (IL8) Biomarker Activity (AID 2283042); settings: primary human coronary artery smooth muscle cells; actives raise or lower the signal;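 further: IL-8 protein level quantified by ELISA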
[3] = read-out: Human Leukocyte Antigen - DR isotype (HLADR), HLA-DRA (gene 3122); assay: BSK_CASM3C_HLADR: BioMAP Diversity Plus: CASM3C Assay for Human Leukocyte Antigen - DR isotype (HLADR) Biomarker Activity (AID 2283043); settings: primary human coronary artery smooth muscle cells; actives raise or lower the signal;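 further: cell-surface HLA-DR protein level quantified by ELISA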
[4] = read-out: Monokine induced gamma interferon (MIG), CXCL9 (gene 4283); assay: BSK_CASM3C_MIG: BioMAP Diversity Plus: CASM3C Assay for Monokine induced gamma interferon (MIG) Biomarker Activity (AID 2283048); settings: primary human coronary artery smooth muscle cells; actives raise or lower the signal;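 further: MIG protein level measured by ELISA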
[5] = read-out: Urokinase-type plasminogen activator receptor (uPAR), PLAUR (gene 5329); assay: BSK_CASM3C_uPAR: BioMAP Diversity Plus: CASM3C Assay for Urokinase-type plasminogen activator receptor (uPAR) Biomarker Activity (AID 2283054); settings: primary human coronary artery smooth muscle cells; actives raise or lower the signal;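 further: cell-surface uPAR protein level quantified by ELISA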
[6] = read-out: Intercellular Adhesion Molecule 1 (ICAM1), ICAM1 (gene 3383); assay: BSK_KF3CT_ICAM1: BioMAP Diversity Plus: KF3CT Assay for Intercellular Adhesion Molecule 1 (ICAM1) Biomarker Activity (AID 2283067); settings: primary human keratinocytes with fibroblasts; actives raise or lower the signal
Outline: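 ELISA readout of ICAM-1; KF3CT human skin co-culture (keratinocytes + foreskin fibroblasts), 24 h post-dose; gain/loss fit vs DMSO baseline.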

[7] = read-out: CD40, CD40 (gene 958); assay: BSK_SAg_CD40: BioMAP Diversity Plus: SAg Assay for CD40 Biomarker Activity (AID 2283088); settings: primary human HUVEC with PBMC; actives raise or lower the signal
Outline: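 HUVEC/PBMC co-culture, 24 h post-dose; CD40 by ELISA, fluorescence intensity; bidirectional fit vs DMSO negative control.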

[8] = read-out: CD69, CD69 (gene 969); assay: BSK_SAg_CD69: BioMAP Diversity Plus: SAg Assay for CD69 Biomarker Activity (AID 2283089); settings: primary human HUVEC with PBMC; actives raise or lower the signal;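 on AC50: cell surface CD69 protein quantified by ELISA with fluorescence detection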
Outline: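 HUVEC co-cultured with PBMC were dosed with chemical, and CD69 was measured by ELISA with fluorescence read-out 24 h later. Bidirectional curve fitting used DMSO as negative control and activity baseline.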

[9] = read-out: E-selectin (Homo sapiens) (UniProt P16581); assay: BSK_SAg_Eselectin: BioMAP Diversity Plus: SAg Assay for Eselectin Biomarker Activity (AID 2283091); settings: primary human HUVEC with PBMC; actives raise or lower the signal
Outline: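 E-selectin ELISA readout at 24 h post-dosing in human umbilical vein endothelial cell/PBMC co-culture; gain or loss of signal fitted relative to DMSO baseline.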

[10] = read-out: Interleukin-8 (IL8), CXCL8 (gene 3576); assay: BSK_SAg_IL8: BioMAP Diversity Plus: SAg Assay for Interleukin-8 (IL8) Biomarker Activity (AID 2283094); settings: primary human HUVEC with PBMC; actives raise or lower the signal
Outline: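 Primary human endothelial cells with PBMC, exposed 24 h; IL-8 determined by ELISA, analysed bidirectionally relative to DMSO.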

[11] = BSK_SAg_Proliferation: Cell Proliferation Assessment in the BioMAP Diversity Plus: SAg Assay (AID 2283095); settings: primary human HUVEC with PBMC;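 further: relative cell number as total protein by SRB absorbance in sub-confluent culture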
Outline: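 A human primary co-culture of umbilical vein endothelium and blood mononuclear cells receives compound; relative cell number is quantified at 96 h by SRB staining and 560 nm absorbance, with DMSO-referenced bidirectional curve fitting.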

[12] = BSK_SAg_SRB: Viability Assessment in the BioMAP Diversity Plus: SAg Assay (AID 2283096); settings: primary human HUVEC with PBMC;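 further: cells read one day after compound addition; hits may be either gain or loss of signal compared with DMSO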
Outline: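 Compounds were added to a human vascular co-culture of umbilical vein endothelium and PBMC. After 24 h, parallel cultures were fixed with 10% TCA, stained with 0.1% sulforhodamine B and read at 560 nm. Gain or loss of signal was fitted relative to DMSO.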

[13] = BSK_BT_PBMCCytotoxicity: PBMC Cytotoxicity Assessment in the BioMAP Diversity Plus: BT Assay (AID 2284225); settings: primary human B cells with PBMC;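 further: PBMC viability measured by Alamar Blue dye reduction fluorescence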
Outline: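 Primary human co-culture of B cells and PBMC, pre-dosed 1 h then activated with SEB and TSST-1. Cytotoxicity is taken from Alamar Blue dye reduction, added for 6 h at the end of a 90 h incubation.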

[14] = read-out: Interleukin 17A (IL17A), IL17A (gene 3605); assay: BSK_BT_xIL17A: BioMAP Diversity Plus: BT Assay for Interleukin 17A (IL17A) Biomarker Activity (AID 2284229); settings: primary human B cells with PBMC
Outline: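 Luminex xMAP readout of secreted IL-17A; human B cell + PBMC co-culture; 24 h post-dose; positive-direction fit vs DMSO negative control.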

[15] = read-out: Collagen III, COL3A1 (gene 1281); assay: BSK_MyoF_CollagenIII: BioMAP Diversity Plus: MyoF Assay for Collagen III Biomarker Activity (AID 2284239); settings: primary human lung fibroblasts
Outline: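 Lung fibroblast culture; 24 h compound exposure; collagen III by ELISA; gain-of-signal fit vs DMSO baseline.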

[16] = read-out: Interleukin 2 (IL2), IL2 (gene 3558); assay: BSK_BT_xIL2: BioMAP Diversity Plus: BT Assay for Interleukin 2 (IL2) Biomarker Activity (AID 2284245); settings: primary human B cells with PBMC
Outline: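 Co-cultures of primary human B cells and PBMC are treated with chemical and sampled at 24 h. IL-2 secretion is quantified by Luminex xMAP, with DMSO-treated wells as baseline.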

[17] = read-out: Collagen IV, COL4A1 (gene 1282); assay: BSK_MyoF_CollagenIV: BioMAP Diversity Plus: MyoF Assay for Collagen IV Biomarker Activity (AID 2284247); settings: primary human lung fibroblasts
Outline: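 Lung fibroblasts (human primary) treated with chemicals were assayed after 24 h for Collagen IV using an ELISA, with DMSO serving as negative control and baseline for a positive-direction fit.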

[18] = read-out: Plasminogen activator inhibitor-1 (PAI1), SERPINE1 (gene 5054); assay: BSK_MyoF_PAI1: BioMAP Diversity Plus: MyoF Assay for Plasminogen activator inhibitor-1 (PAI1) Biomarker Activity (AID 2284256); settings: primary human lung fibroblasts
Outline: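 MyoF lung fibroblasts, human primary; compound 24 h; PAI-1 ELISA; positive-direction fit vs DMSO baseline; parallel SRB total-protein staining for cytotoxicity.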

[19] = read-out: Matrix Metallopeptidase 1 (MMP1), MMP1 (gene 4312); assay: BSK_MyoF_MMP1: BioMAP Diversity Plus: MyoF Assay for Matrix Metallopeptidase 1 (MMP1) Biomarker Activity (AID 2284268); settings: primary human lung fibroblasts
Outline: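 Cells: human lung fibroblasts. Exposure: 24 h chemical dosing. Detection: ELISA for MMP1. Analysis: upward fitting against DMSO negative control.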

[20] = read-out: TIMP metallopeptidase inhibitor 1 (TIMP1), TIMP1 (gene 7076); assay: BSK_MyoF_TIMP1: BioMAP Diversity Plus: MyoF Assay for TIMP metallopeptidase inhibitor 1 (TIMP1) Biomarker Activity (AID 2284269); settings: primary human lung fibroblasts
Outline: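 ELISA quantified TIMP-1 levels after 24 h dosing of primary human lung fibroblasts, with DMSO as baseline. Parallel SRB total protein staining (0.1% SRB after TCA fixation, 560 nm) flagged overt cytotoxicity.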

Measured: AC50

E-selectin (Homo sapiens), sequence (P16581 whole entry, looked up): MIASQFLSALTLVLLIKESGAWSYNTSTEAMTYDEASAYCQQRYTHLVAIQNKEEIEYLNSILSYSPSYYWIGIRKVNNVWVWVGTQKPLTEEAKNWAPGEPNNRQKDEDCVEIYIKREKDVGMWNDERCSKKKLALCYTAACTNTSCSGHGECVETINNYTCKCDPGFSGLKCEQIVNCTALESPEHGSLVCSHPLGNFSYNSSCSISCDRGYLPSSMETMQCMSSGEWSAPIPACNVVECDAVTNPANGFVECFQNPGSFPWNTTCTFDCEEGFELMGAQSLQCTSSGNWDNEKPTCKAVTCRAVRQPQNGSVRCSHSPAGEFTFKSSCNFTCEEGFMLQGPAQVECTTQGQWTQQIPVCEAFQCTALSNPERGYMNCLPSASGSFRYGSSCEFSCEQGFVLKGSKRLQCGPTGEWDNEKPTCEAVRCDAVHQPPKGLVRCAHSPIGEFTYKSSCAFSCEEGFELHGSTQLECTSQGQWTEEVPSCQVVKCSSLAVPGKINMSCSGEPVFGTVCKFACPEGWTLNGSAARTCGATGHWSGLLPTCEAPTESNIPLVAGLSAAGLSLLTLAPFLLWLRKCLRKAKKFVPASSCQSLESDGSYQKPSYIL

O=c1c2ccccc2c(=O)c2c1cc(Cl)c1[nH]c3c([nH]c12)c(Cl)cc1c(=O)c2ccccc2c(=O)c13
inactive: [1] | [2] | [3] | [4] | [5] | [6] | [7] | [8] | [9] | [10] | [11] | [12] | [13] | [14] | [15] | [16] | [17] | [18] | [19] | [20]

CCCOC(=O)c1ccccc1C(=O)OCCC
active: [1] 7.06 µM | [5] 5.19 µM
inactive: [2] | [3] | [4] | [6] | [7] | [8] | [9] | [10] | [11] | [12] | [13] | [14] | [15] | [16] | [17] | [18] | [19] | [20]

O=P1(NCCCl)OCCCN1CCCl (configuration not stated)
inactive: [1] | [2] | [3] | [4] | [5] | [6] | [7] | [8] | [9] | [10] | [11] | [12] | [13] | [14] | [15] | [16] | [17] | [18] | [19] | [20]

O=c1[nH]c(Cl)c(Cl)cc1Cl
inactive: [1] | [2] | [3] | [4] | [5] | [6] | [7] | [8] | [9] | [10] | [11] | [12] | [13] | [14] | [15] | [16] | [17] | [18] | [20]
active: [19] 20 µM

COC(C)(C)CCC[C@H](C)C/C=C/C(C)=C/C(=O)OC(C)C
inactive: [2] | [6] | [10] | [15] | [17] | [18] | [20]
active: [1] 28.3 µM | [3] 20 µM | [4] 29.9 µM | [5] 31.2 µM | [7] 26.8 µM | [8] 18 µM | [9] 20 µM | [11] 28.6 µM | [12] 33.3 µM | [13] 20 µM | [14] 13.4 µM | [16] 28.4 µM | [19] 26.9 µM

Cc1ccc(OP(=O)(Oc2ccc(C)cc2)Oc2ccc(C)cc2)cc1 (tested in a mixture with another compound)
active: [1] 20 µM | [5] 1.11 µM | [7] 20 µM | [8] 9.8 µM | [9] 20 µM | [10] 10.6 µM | [11] 9.42 µM | [12] 20 µM | [13] 5.41 µM | [14] 14.1 µM | [16] 20 µM | [19] 27.6 µM
inactive: [2] | [3] | [4] | [6] | [15] | [17] | [18] | [20]

O=C(O)CCCc1ccc(N(CCCl)CCCl)cc1
inactive: [13] | [14] | [15] | [16] | [17] | [18] | [19] | [20]
active: [1] 15.8 µM and 13.4 µM | [2] 20 µM | [3] 15.9 µM and 20 µM | [4] 30.8 µM and 20 µM | [5] 30.6 µM and 20 µM | [6] 20 µM | [7] 20 µM | [8] 23.7 µM and 20 µM | [9] 31 µM and 20 µM | [10] 20 µM and 10.2 µM | [11] 16.4 µM and 12.2 µM | [12] 20 µM and 10.3 µM | [14] 15 µM | [15] 20 µM | [16] 35.5 µM | [18] 0.016 µM | [19] 30.6 µM

CNC(=O)Oc1cc(C)c(SC)c(C)c1
inactive: [2] | [4] | [6] | [8] | [9] | [10] | [11] | [12] | [15] | [16] | [17] | [18] | [19] | [20]
active: [1] 24.6 µM | [3] 12.9 µM | [5] 20 µM | [7] 16.7 µM | [13] 15.6 µM | [14] 11.5 µM

O=[N+]([O-])O
inactive: [1] | [2] | [3] | [4] | [5] | [6] | [7] | [8] | [9] | [10] | [11] | [12]

CC(C)CCCCCCCOP(=O)(Oc1ccccc1)Oc1ccccc1
inactive: [2] | [3] | [4] | [5] | [6] | [17]
active: [1] 6.74 µM | [7] 26.2 µM | [8] 16.7 µM | [9] 24.4 µM | [10] 11.9 µM | [11] 15.8 µM | [12] 25.9 µM | [13] 35.8 µM | [14] 19.5 µM | [15] 8.98 µM | [16] 26.4 µM | [18] 12.8 µM | [19] 5.17 µM | [20] 20 µM

CC(=O)/C=C/c1ccccc1
active: [1] 26.9 µM | [11] 13 µM | [13] 17.4 µM | [14] 20 µM | [16] 20 µM
inactive: [2] | [3] | [4] | [5] | [6] | [7] | [8] | [9] | [10] | [12] | [15] | [17] | [18] | [19] | [20]
